{"source": "PubChem BioAssay (NCATS)", "key": {"[1]": {"target": "Glucagon-like peptide 1 receptor (Homo sapiens) (UniProt P43220)", "sequence (P43220 whole entry, looked up)": "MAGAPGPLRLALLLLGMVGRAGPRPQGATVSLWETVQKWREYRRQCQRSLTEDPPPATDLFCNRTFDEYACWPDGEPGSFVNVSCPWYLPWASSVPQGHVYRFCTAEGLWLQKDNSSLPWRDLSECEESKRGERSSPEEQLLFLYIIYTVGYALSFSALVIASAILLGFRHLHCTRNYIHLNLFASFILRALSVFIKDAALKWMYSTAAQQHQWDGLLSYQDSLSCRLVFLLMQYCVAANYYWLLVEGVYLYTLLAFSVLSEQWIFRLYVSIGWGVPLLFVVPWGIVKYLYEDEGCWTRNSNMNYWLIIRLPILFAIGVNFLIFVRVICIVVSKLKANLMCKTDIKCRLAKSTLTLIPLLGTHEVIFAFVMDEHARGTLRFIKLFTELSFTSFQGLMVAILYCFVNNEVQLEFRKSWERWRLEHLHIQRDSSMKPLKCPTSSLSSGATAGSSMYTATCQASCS", "assay": "qHTS of GLP-1 Receptor Agonists: LOPAC Validation (AID 624148)", "in_short": "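HEK293 cells stably co-expressing a cAMP-responsive luciferase reporter and a hypersensitive GLP-1R were plated 12 h at 37 °C and exposed to compounds for 4-6 hr at 37 °C, 5% CO2. Luminescence was read 12 min after adding detection reagent.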"}, "[2]": {"assay": "HTS Assay for Allosteric Antagonists of the Human D2 Dopamine Receptor: Hit Validation in HTRF (AID 624455)", "in_short": "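Signal from an HTRF read-out in D1-expressing stable cells gave hit activity as inhibition of the D1 response.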"}, "[3]": {"assay": "qHTS of Nrf2 Activators: LOPAC Validation (AID 624149)", "in_short": "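ARE reporter activation measured in AREc32 firefly luciferase cells after 24 hr compound exposure; Steady-Glo luminescence.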"}, "[4]": {"assay": "qHTS assay for small molecule agonists of the antioxidant response element (ARE) signaling pathway (AID 651741; active means well fitted activation curve with a large enough effect in the signal ratio; the % refers to the signal ratio; further: potency means the concentration at half of the fitted maximal effect)", "in_short": "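ARE-bla HepG2 cells (beta-lactamase reporter under ARE control) were plated at 2,000 cells/well, preincubated 5 h at 37 C/5% CO2, then treated with DMSO-dissolved compounds for 16 h at 37 C; LiveBLAzer B/G FRET substrate added, fluorescence read after 2 h at room temperature.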"}, "[5]": {"assay": "qHTS assay for small molecule activators of the nuclear factor-kappa B (NF-kB) signaling pathway (AID 651749; active means well fitted activation curve with a large enough effect in the signal ratio; the % refers to the signal ratio; further: series mostly up to about 77 µM)", "details": "NF-kB-bla ME-180 cells, beta-lactamase FRET ratio, 16 h; stronger effect = higher value", "in_short": "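ME-180 cells stably carrying a beta-lactamase reporter under an NF-kB response element were exposed to compound or DMSO vehicle for 16 hr at 37C, 5% CO2. Pathway activation was read by FRET, since reporter expression disrupts FRET.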"}, "[6]": {"assay": "qHTS assay for environmental chemicals that activate the Aryl hydrocarbon Receptor (AhR) signaling pathway (AID 651777); further: nearly all actives have a fitted effect of over 15% in size; further: potency means the concentration at half of the fitted maximal effect", "details": "1A2-DRE human hepatoma cells, luciferase, 24 h; activation: stronger effect = higher value", "in_short": "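Human hepatoma 1A2-DRE cells stably carrying a DRE/CYP1A2 promoter–luciferase reporter, 1,200 cells/well, exposed to compound 24 hr at 37 C. Luciferase read by One-Glo luminescence after 30 min at room temperature; increased signal marks AhR activation.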"}, "[7]": {"target": "Peroxisome proliferator-activated receptor alpha (Homo sapiens) (UniProt Q07869)", "sequence (Q07869 whole entry, looked up)": "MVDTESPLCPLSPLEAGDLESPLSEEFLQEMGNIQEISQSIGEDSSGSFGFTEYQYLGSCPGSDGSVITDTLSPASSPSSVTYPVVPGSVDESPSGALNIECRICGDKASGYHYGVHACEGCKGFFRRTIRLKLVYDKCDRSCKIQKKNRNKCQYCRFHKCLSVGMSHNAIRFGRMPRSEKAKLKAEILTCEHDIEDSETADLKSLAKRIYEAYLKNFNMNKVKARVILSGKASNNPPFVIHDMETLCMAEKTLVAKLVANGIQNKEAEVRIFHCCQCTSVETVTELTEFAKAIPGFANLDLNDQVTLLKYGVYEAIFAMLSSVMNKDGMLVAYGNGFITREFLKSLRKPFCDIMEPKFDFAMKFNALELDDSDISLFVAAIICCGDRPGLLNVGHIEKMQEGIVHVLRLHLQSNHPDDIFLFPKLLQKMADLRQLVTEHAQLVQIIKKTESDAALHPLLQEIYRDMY", "assay": "qHTS assay for small molecule agonists of the peroxisome proliferator-activated receptor alpha (PPARalpha) signaling pathway (AID 651778)", "details": "PathHunter PPARalpha complementation, chemiluminescence, 6 h; stronger effect = higher value", "in_short": "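Cells plated at 2,000/well and held overnight at 37 C, 5% CO2, then compound added by pin tool for 6 hr; after PathHunter detection reagent and 60 min at room temperature, chemiluminescence from enzyme complementation was read.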"}, "[8]": {"assay": "qHTS assay for small molecule activators of the p53 signaling pathway (AID 651743; active means well fitted activation curve with a large enough effect in the signal ratio, not every such curve was filed as active; the % refers to the signal ratio; further: potency means the concentration at half of the fitted maximal effect; on activation: series mostly up to about 92 µM)", "details": "HCT-116 p53RE-bla, beta-lactamase FRET ratio, 16 h; activation: stronger effect = higher value", "in_short": "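p53RE-bla HCT-116 cells with a stably integrated beta-lactamase reporter under p53 response elements were plated, rested 5 hours at 37 C/5% CO2, then exposed to compounds in DMSO for 16 hours at 37 C. LiveBLAzer B/G FRET substrate was read after 2 hours at room temperature.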"}, "[9]": {"target": "Tumor necrosis factor (Homo sapiens) (UniProt P01375)", "sequence (P01375 whole entry, looked up)": "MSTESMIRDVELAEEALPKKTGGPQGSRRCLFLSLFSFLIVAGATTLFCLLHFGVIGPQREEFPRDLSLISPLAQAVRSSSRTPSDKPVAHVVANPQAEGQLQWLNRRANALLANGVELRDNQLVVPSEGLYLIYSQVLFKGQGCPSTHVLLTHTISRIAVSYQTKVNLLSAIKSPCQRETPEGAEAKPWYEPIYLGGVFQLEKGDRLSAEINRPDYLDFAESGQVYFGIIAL", "assay": "qHTS assay to identify small molecules that stimulate Tumor Necrosis Factor-alpha (TNF-alpha) secretion (AID 651757; active means well fitted curve in the direction sought with a large enough effect in the signal ratio; the % refers to the signal ratio)", "in_short": "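Secreted TNF-alpha from compound-treated THP-1 cells (17 hrs, 37 C) was quantified with a homogeneous time-resolved fluorescence antibody assay.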"}, "[10]": {"assay": "qHTS assay to identify small molecules that stimulate interleukin-8 (IL-8) secretion (AID 651758; active means well fitted activation curve with a large enough effect in the signal ratio; the % refers to the signal ratio)", "in_short": "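THP-1, 2000 cells/well; cpd 16 h, 37 C; add cryptate + XL665 anti-IL-8 Abs; RT 1-3 h; TR-FRET read.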"}, "[11]": {"target": "Nuclear receptor ROR-gamma (Homo sapiens) (UniProt P51449)", "sequence (P51449 whole entry, looked up)": "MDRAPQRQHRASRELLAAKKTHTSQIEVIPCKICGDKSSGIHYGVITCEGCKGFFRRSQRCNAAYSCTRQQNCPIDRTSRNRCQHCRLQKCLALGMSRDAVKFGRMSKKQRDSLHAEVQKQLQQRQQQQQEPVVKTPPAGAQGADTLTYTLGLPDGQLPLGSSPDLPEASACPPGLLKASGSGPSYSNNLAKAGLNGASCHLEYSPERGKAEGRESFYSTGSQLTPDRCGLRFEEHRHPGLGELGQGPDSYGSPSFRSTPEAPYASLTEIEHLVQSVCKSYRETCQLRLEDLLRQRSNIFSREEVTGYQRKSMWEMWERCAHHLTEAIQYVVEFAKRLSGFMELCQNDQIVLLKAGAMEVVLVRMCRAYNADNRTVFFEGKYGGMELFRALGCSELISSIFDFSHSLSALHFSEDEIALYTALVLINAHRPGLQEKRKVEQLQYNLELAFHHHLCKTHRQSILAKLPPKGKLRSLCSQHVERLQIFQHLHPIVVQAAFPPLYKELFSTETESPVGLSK", "assay": "qHTS assay for small molecule antagonists of the retinoid-related orphan receptor gamma (ROR-gamma) signaling pathway (AID 651802); further: series mostly up to about 92 µM; nearly all actives have a fitted effect of over 60% in size", "in_short": "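Antagonism is scored as a fall in luminescence from a RORE-luciferase reporter in CHO cells expressing ROR under a TET-inducible promoter, measured 16hr after doxycycline induction in the presence of compound.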"}, "[12]": {"assay": "qHTS assay for small molecule disruptors of the mitochondrial membrane potential - 1 hr assay (AID 651754; calls by dose curve; further: nearly all actives have a fitted effect of over 35% in size)", "in_short": "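Steps: seed HepG2 cells and let attach overnight; pin-transfer compound or vehicle; incubate 1 hr at 37C; add Mito-MPS dye for 30 min; read two-channel fluorescence for monomer and aggregate forms.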"}, "[13]": {"assay": "qHTS assay for small molecule disruptors of the mitochondrial membrane potential - 5 hr assay (AID 651755; calls by dose curve; further: nearly all actives have a fitted effect of over 40% in size)", "in_short": "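HepG2 cells, attached overnight at 37C, were exposed to compound or DMSO for 5 hr at 37C, 5% CO2. Mito-MPS dye was then added for 30 min, and fluorescence read at 490/535 nm (monomers) and 540/590 nm (aggregates).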"}}, "note": "Values joined by “and” are separate entries in the source; they are usually repeats but may differ in a detail not shown here. Identical values can stand only once. Values without a mark were called inactive. Results filed as inconclusive are left out. Where a call stands in place of a potency, no number is given. Active and inactive are the calls of the source. Unless noted, the call rests on the fitted dose curve; in most records, active means well fitted curve in the direction sought with a large enough effect; inconclusive means small, poorly fitted or top-dose-only effect, or another doubt; inactive means no such curve, though single readings can be large; an effect the other way counts as inactive or inconclusive.", "data": [{"smiles": "CC1=C(C)C(=O)C(CCCCC#CCCCC#CCO)=C(C)C1=O", "values": [{"measurement": "outcome", "setting": "[1]", "result": "inactive"}, {"measurement": "Potency", "setting": "[2]", "result": "inactive"}]}, {"smiles": "Cc1ccc(S(=O)(=O)NC(=O)NN2CCCCCC2)cc1", "values": [{"measurement": "outcome", "setting": "[1]", "result": "inactive"}, {"measurement": "outcome", "setting": "[3]", "result": "inactive"}, {"measurement": "Potency", "setting": "[2]", "result": "inactive"}, {"measurement": "Potency", "setting": "[4]", "result": "inactive"}, {"measurement": "activation", "setting": "[5]", "result": -1.9, "unit": "%"}, {"measurement": "activation", "setting": "[6]", "result": 10.4, "unit": "%"}, {"measurement": "max response", "setting": "[7]", "result": -0.39, "unit": "%"}]}, {"smiles": "O=C(O)CCCCCCCC(=O)O", "values": [{"measurement": "outcome", "setting": "[1]", "result": "inactive"}, {"measurement": "outcome", "setting": "[3]", "result": "inactive"}, {"measurement": "Potency", "setting": "[2]", "result": "inactive"}, {"measurement": "Potency", "setting": "[4]", "result": "inactive"}, {"measurement": "activation", "setting": "[8]", "result": -3.2, "unit": "%"}, {"measurement": "activation", "setting": "[5]", "result": 0.884, "unit": "%"}, {"measurement": "activation", "setting": "[6]", "result": -0.0037, "unit": "%"}, {"measurement": "max response", "setting": "[7]", "result": -1.61, "unit": "%"}]}, {"smiles": "CC(=O)Nc1nnc(S(N)(=O)=O)s1", "values": [{"measurement": "outcome", "setting": "[3]", "result": "inactive"}, {"measurement": "Potency", "setting": "[2]", "result": "inactive"}, {"measurement": "Potency", "setting": "[4]", "result": "inactive"}, {"measurement": "activation", "setting": "[8]", "result": -5.68, "unit": "%"}, {"measurement": "activation", "setting": "[5]", "result": 1.13, "unit": "%"}, {"measurement": "activation", "setting": "[6]", "result": -1.84, "unit": "%"}, {"measurement": "max response", "setting": "[7]", "result": -2.77, "unit": "%"}]}, {"smiles": "CO[C@@]1(NC(=O)CSCC#N)C(=O)N2C(C(=O)O)=C(CSc3nnnn3C)CS[C@@H]21", "values": [{"measurement": "outcome", "setting": "[3]", "result": "inactive"}, {"measurement": "Potency", "setting": "[2]", "result": "inactive"}]}, {"smiles": "O=C1CC2(CCCC2)CC(=O)N1CCCCN1CCN(c2ncccn2)CC1", "values": [{"measurement": "outcome", "setting": "[3]", "result": "inactive"}, {"measurement": "Potency", "setting": "[2]", "result": "inactive"}]}, {"smiles": "C[C@]12CCC(=O)C=C1CC[C@@H]1[C@@H]2C(=O)C[C@@]2(C)[C@H]1CC[C@]2(O)C(=O)CO", "values": [{"measurement": "outcome", "setting": "[3]", "result": "inactive"}, {"measurement": "Potency", "setting": "[2]", "result": "inactive"}, {"measurement": "Potency", "setting": "[4]", "result": "inactive"}, {"measurement": "activation", "setting": "[8]", "result": -9.05, "unit": "%"}, {"measurement": "activation", "setting": "[5]", "result": -0.64, "unit": "%"}, {"measurement": "activation", "setting": "[6]", "result": -0.997, "unit": "%"}, {"measurement": "max response", "setting": "[7]", "result": -0.227, "unit": "%"}]}, {"smiles": "NC(=Nc1ccccc1)Nc1ccccc1", "values": [{"measurement": "activation", "setting": "[8]", "result": "-3.94% and -5.84%"}, {"measurement": "outcome", "setting": "[9]", "result": "inactive"}, {"measurement": "Potency", "setting": "[10]", "result": "inactive"}, {"measurement": "Potency", "setting": "[6]", "result": "12.6 µM (active)"}, {"measurement": "max response", "setting": "[7]", "result": "-2.99% and 6.68%"}, {"measurement": "Potency", "setting": "[11]", "result": "inactive"}]}, {"smiles": "CN=C(NC#N)NCCSCc1nc[nH]c1C", "values": [{"measurement": "outcome", "setting": "[3]", "result": "inactive"}, {"measurement": "Potency", "setting": "[2]", "result": "inactive"}, {"measurement": "Potency", "setting": "[4]", "result": "inactive"}, {"measurement": "outcome", "setting": "[9]", "result": "inactive"}, {"measurement": "activation", "setting": "[6]", "result": 2.08, "unit": "%"}, {"measurement": "max response", "setting": "[7]", "result": 0.401, "unit": "%"}, {"measurement": "Potency", "setting": "[11]", "result": "inactive"}]}, {"smiles": "C[C@]12C=CC(=O)C=C1CC[C@H]1[C@@H]3C[C@@H](O)[C@](O)(C(=O)CO)[C@@]3(C)C[C@H](O)[C@@]12F", "values": [{"measurement": "outcome", "setting": "[3]", "result": "inactive"}, {"measurement": "Potency", "setting": "[2]", "result": "inactive"}, {"measurement": "Potency", "setting": "[4]", "result": "inactive"}, {"measurement": "activation", "setting": "[8]", "result": -0.529, "unit": "%"}, {"measurement": "activation", "setting": "[6]", "result": 0.771, "unit": "%"}, {"measurement": "max response", "setting": "[7]", "result": 4.65, "unit": "%"}]}, {"smiles": "Nc1nc(N)c2nc(-c3ccccc3)c(N)nc2n1", "values": [{"measurement": "outcome", "setting": "[3]", "result": "inactive"}, {"measurement": "Potency", "setting": "[2]", "result": "inactive"}, {"measurement": "Potency", "setting": "[4]", "result": "54.5 µM (active) and 33.5 µM (active)"}, {"measurement": "Potency", "setting": "[8]", "result": "20 µM (active)"}, {"measurement": "activation", "setting": "[6]", "result": "13.5% and 13.2%"}, {"measurement": "max response", "setting": "[7]", "result": "-0.436% and -0.649%"}, {"measurement": "Potency", "setting": "[11]", "result": "inactive"}]}, {"smiles": "COc1cc(Cc2cnc(N)nc2N)cc(OC)c1OC", "values": [{"measurement": "Potency", "setting": "[2]", "result": "inactive"}, {"measurement": "Potency", "setting": "[4]", "result": "inactive"}, {"measurement": "activation", "setting": "[8]", "result": -2.04, "unit": "%"}, {"measurement": "Potency", "setting": "[12]", "result": "inactive"}, {"measurement": "Potency", "setting": "[13]", "result": "inactive"}, {"measurement": "outcome", "setting": "[9]", "result": "inactive"}, {"measurement": "activation", "setting": "[6]", "result": -1.14, "unit": "%"}, {"measurement": "max response", "setting": "[7]", "result": -3.22, "unit": "%"}]}, {"smiles": "CC(=O)OC(C)C[N+](C)(C)C", "note": "(configuration not stated)", "values": [{"measurement": "outcome", "setting": "[3]", "result": "inactive"}, {"measurement": "Potency", "setting": "[2]", "result": "inactive"}]}, {"smiles": "CC(=O)Oc1cc(C(C)C)c(OCCN(C)C)cc1C", "values": [{"measurement": "outcome", "setting": "[3]", "result": "inactive"}, {"measurement": "Potency", "setting": "[2]", "result": "inactive"}]}, {"smiles": "Cc1nnc(SCC2=C(C(=O)O)N3C(=O)[C@@H](NC(=O)Cn4cnnn4)[C@H]3SC2)s1", "values": [{"measurement": "outcome", "setting": "[3]", "result": "inactive"}, {"measurement": "Potency", "setting": "[2]", "result": "inactive"}]}, {"smiles": "FC(F)(F)c1ccccc1-n1ccnc1", "values": [{"measurement": "outcome", "setting": "[3]", "result": "inactive"}, {"measurement": "Potency", "setting": "[2]", "result": "inactive"}]}]}
